Measured values reported in PubChem BioAssay AID1159580 (chemical genetic matrix, 2015).
Values joined by “and” are separate entries in the source; they are usually repeats but may differ in a detail not shown here. Identical values can stand only once. Screen size: about 5,500 compounds; about 2,000 (36%) were called active. Another 18% or so got no clear call; they are omitted. Cut-off read from the data, not from the text of the source: active = normalized growth mostly below about 0.91 (no sharp cut-off); inconclusive = no clear call, values can overlap the other calls; inactive = mostly above about 0.92. This is one part of the list.

Assay: chemical genetic growth profiling, strain panel (AID 1159580);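 note: tested at 20 µM; growth read once vehicle control cultures reached saturation at 30 °C; 1 = growth at the plate median or of vehicle wells; lower values mean less growth of the strain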
Details: S. cerevisiae deletion strains, growth OD
[1] = locus YAL013W, strain DEP1, hits give low values
[2] = locus YDR150W, strain NUM1, hits give low values
[3] = locus YJR075W, strain HOC1, hits give low values
[4] = locus YMR263W, strain SAP30, hits give low values
[5] = locus YPL055C, strain LGE1, hits give low values
[6] = locus YPL241C, strain CIN2, hits give low values

Measured: normalized growth

NC(Cc1ccc(F)cc1)C(=O)O (configuration not stated)
inactive: [1] 1.01 | locus YAL021C, strain ccr4, hits give low values 0.987 | locus YAL026C, strain drs2, hits give low values 1.03 | locus YAL030W, strain snc1, hits give low values 1.01 | locus YBL061C, strain skt5, hits give low values 1.03 | locus YBR009C, strain hhf1, hits give low values 1.03 | locus YBR021W, strain FUR4, hits give low values 0.99 | locus YBR023C, strain chs3, hits give low values 1.01 | locus YBR171W, strain sec66, hits give low values 1.03 | locus YBR229C, strain ROT2, hits give low values 1.01 | locus YBR231C, strain swc5, hits give low values 1.02 | locus YCL011C, strain gbp2, hits give low values 1.02 | locus YCL016C, strain dcc1, hits give low values 1.01 | locus YCL029C, strain bik1, hits give low values 1.03 | locus YCL061C, strain MRC1, hits give low values 1.01 | locus YCL069W, strain vba3, hits give low values 1.01 | locus YCR088W, strain abp1, hits give low values 1.02 | locus YDL005C, strain med2, hits give low values 1.01 | locus YDL035C, strain GPR1, hits give low values 1.01 | locus YDL040C, strain nat1, hits give low values 1 | locus YDL074C, strain BRE1, hits give low values 1.01 | locus YDL101C, strain DUN1, hits give low values 1.01 | locus YDL134C, strain PPH21, hits give low values 1.01 | locus YDL185W, strain tfp1, hits give low values 1.03 | locus YDL192W, strain arf1, hits give low values 1.02 | locus YDR001C, strain nth1, hits give low values 1.01 | locus YDR069C, strain doa4, hits give low values 1.02 | locus YDR101C, strain arx1, hits give low values 1.04 | locus YDR137W, strain rgp1, hits give low values 0.994 | [2] 0.997 | locus YDR159W, strain sac3, hits give low values 1.02 | locus YDR162C, strain NBP2, hits give low values 1.02 | locus YDR195W, strain ref2 1.04 | locus YDR297W, strain sur2, hits give low values 1.02 | locus YDR318W, strain mcm21, hits give low values 1.02 | locus YDR334W, strain swr1, hits give low values 1.02 | locus YDR335W, strain msn5, hits give low values 1.02 | locus YDR388W, hits give low values 1.03 | locus YDR392W, strain spt3, hits give low values 0.923 | locus YDR502C, strain sam2, hits give low values 1.02 | locus YEL003W, strain gim4, hits give low values 1.02 | locus YEL037C, strain rad23, hits give low values 1.01 | locus YEL061C, strain CIN8 (second series), hits give low values 1.02 | locus YEL061C, strain CIN8, hits give low values 1 | locus YER015W, strain faa2, hits give low values 1.02 | locus YER016W, strain bim1, hits give low values 1.02 | locus YER110C, hits give low values 1.04 | locus YER111C, strain swi4, hits give low values 1.03 | locus YER155C, strain BEM2 (second series), hits give low values 1.04 | locus YER155C, strain BEM2, hits give low values 1 | locus YER167W, strain BCK2, hits give low values 1 | locus YFR010W, strain ubp6, hits give low values 1.01 | locus YGL078C, strain dbp3, hits give low values 1.02 | locus YGL086W, strain mad1, hits give low values 1 | locus YGL167C, strain pmr1, hits give low values 1.02 | locus YGL173C, strain kem1, hits give low values 1.02 | locus YGL227W, strain vid30, hits give low values 1.02 | locus YGL240W, strain doc1, hits give low values 1.03 | locus YGL248W, strain PDE1, hits give low values 1.02 | locus YGL253W, strain hxk2, hits give low values 1.04 | locus YGR135W, strain pre9, hits give low values 1.02 | locus YGR229C, strain SMI1, hits give low values 0.992 | locus YGR252W, strain gcn5, hits give low values 1.06 | locus YHR013C, strain ard1, hits give low values 1.01 | locus YHR027C, strain rpn1, hits give low values 1.01 | locus YHR030C, strain SLT2, hits give low values 1.01 and 1.02 | locus YHR079C, strain IRE1 (second series), hits give low values 1.03 | locus YHR079C, strain IRE1, hits give low values 1.02 | locus YHR094C, strain hxt1, hits give low values 1.02 | locus YHR129C, strain ARP1, hits give low values 1.01 | locus YHR142W, strain chs7, hits give low values 0.996 | locus YHR200W, strain rpn10, hits give low values 1.02 | locus YIL066C, strain RNR3, hits give low values 1.01 | locus YIL073C, strain SPO22, hits give low values 1.09 | locus YIL125W, strain kgd1, hits give low values 1.02 | locus YIR030C, strain dcg1, hits give low values 1.02 | locus YJL092W, strain hpr5, hits give low values 1.02 | locus YJL095W, strain BCK1 (second series), hits give low values 1.01 | locus YJL095W, strain BCK1, hits give low values 1.02 and 1.03 | locus YJL115W, strain asf1, hits give low values 1.01 | locus YJL129C, strain trk1, hits give low values 1.01 | locus YJL134W, strain LCB3, hits give low values 1 | locus YJL154C, strain vps35, hits give low values 1.01 | locus YJL164C, strain tpk1, hits give low values 0.966 | locus YJL166W, strain qcr8, hits give low values 1 | locus YJL168C, strain set2, hits give low values 1.01 | locus YJL187C, strain SWE1 (second series), hits give low values 1.03 | locus YJL187C, strain SWE1, hits give low values 1.02 | locus YJR043C, strain POL32, hits give low values 1 | locus YJR066W, strain TOR1, hits give low values 1 | [3] 1.01 | locus YKL009W, strain mrt4, hits give low values 1 | locus YKL068W, hits give low values 1.01 | locus YKL085W, strain MDH1 (second series), hits give low values 1.02 | locus YKL085W, strain MDH1, hits give low values 1.02 | locus YKL160W, strain elf1, hits give low values 0.99 | locus YKR001C, strain vps1, hits give low values 1.01 | locus YKR026C, strain gcn3, hits give low values 1.03 | locus YKR091W, strain srl3, hits give low values 1.02 | locus YLL001W, strain dnm1, hits give low values 1 | locus YLL026W, hits give low values 1.01 | locus YLL041C, strain sdh2, hits give low values 1.01 | locus YLR027C, strain aat2, hits give low values 1.01 | locus YLR039C, strain RIC1, hits give low values 1.04 | locus YLR058C, strain SHM2, hits give low values 1.02 | locus YLR102C, strain apc9, hits give low values 1.03 | locus YLR113W, strain HOG1, hits give low values 1.03 | locus YLR221C, strain rsa3, hits give low values 0.993 | locus YLR258W, strain gsy2, hits give low values 1.02 | locus YLR262C, strain YPT6 (second series), hits give low values 0.997 | locus YLR262C, strain YPT6, hits give low values 1.06 | locus YLR268W, strain sec22, hits give low values 1.03 | locus YLR320W, strain mms22, hits give low values 1.02 | locus YLR330W, strain CHS5, hits give low values 1.01 | locus YLR342W, strain FKS1 (second series), hits give low values 0.979 | locus YLR342W, strain FKS1, hits give low values 1.02 | locus YLR357W, strain rsc2, hits give low values 1.01 | locus YLR370C, strain arc18, hits give low values 1.02 | locus YLR371W, strain rom2, hits give low values 1.02 | locus YLR384C, strain iki3, hits give low values 1.02 | locus YLR418C, strain cdc73, hits give low values 1.02 | locus YML016C, strain PPZ1, hits give low values 1 | locus YML032C, strain rad52, hits give low values 1.03 | locus YML120C, strain ndi1, hits give low values 1.01 | locus YML124C, strain tub3, hits give low values 1.02 | locus YMR058W, strain fet3, hits give low values 1.02 | locus YMR078C, strain ctf18, hits give low values 1.04 | locus YMR125W, strain sto1, hits give low values 1.04 | locus YMR129W, hits give low values 1.01 | locus YMR205C, strain PFK2, hits give low values 1.02 | locus YMR223W, strain ubp8, hits give low values 1.02 | locus YMR231W, strain pep5, hits give low values 1.02 | [4] 1.01 | locus YMR307W, strain GAS1, hits give low values 1.05 | locus YNL067W, strain RPL9B, hits give low values 1.03 | locus YNL071W, strain lat1, hits give low values 1 | locus YNL128W, strain TEP1, hits give low values 1.04 | locus YNL183C, strain NPR1, hits give low values 0.969 | locus YNL209W, strain ssb2, hits give low values 1.02 | locus YNL233W, strain BNI4, hits give low values 1.02 | locus YNL248C, strain rpa49, hits give low values 0.982 | locus YNL250W, strain rad50, hits give low values 1.02 | locus YNL271C, strain bni1, hits give low values 1.04 | locus YNL298W, strain CLA4, hits give low values 1.02 | locus YNL307C, strain MCK1, hits give low values 1.03 | locus YNL322C, strain KRE1 (second series), hits give low values 1.01 | locus YNR049C, strain mso1, hits give low values 1.04 | locus YNR052C, strain pop2, hits give low values 1.02 | locus YOL012C, strain htz1 1.76 | locus YOL147C, strain pex11, hits give low values 1.03 | locus YOR001W, strain rrp6, hits give low values 1.01 | locus YOR061W, strain CKA2, hits give low values 1.02 | locus YOR069W, strain VPS5, hits give low values 1 | locus YOR070C, strain gyp1, hits give low values 1.01 | locus YOR080W, strain dia2, hits give low values 1.02 | locus YOR083W, strain WHI5, hits give low values 0.985 | locus YOR106W, strain vam3, hits give low values 0.992 | locus YOR136W, strain idh2, hits give low values 1.05 | locus YOR144C, strain elg1, hits give low values 1.02 | locus YOR184W, strain ser1, hits give low values 1.04 | locus YOR231W, strain MKK1, hits give low values 1.05 | locus YOR265W, strain rbl2, hits give low values 1.01 | locus YOR270C, strain vph1, hits give low values 1.02 | locus YOR290C, strain snf2, hits give low values 0.998 | locus YOR316C, strain cot1, hits give low values 1.02 | locus YPL051W, strain arl3, hits give low values 0.998 | [5] 1.02 | locus YPL078C, strain atp4, hits give low values 0.988 | locus YPL106C, strain sse1, hits give low values 1.02 | locus YPL240C, strain hsp82, hits give low values 1.03 | [6] 1 | locus YPL256C, strain CLN2, hits give low values 1.02 | locus YPR119W, strain clb2, hits give low values 1.02 | locus YPR141C, strain kar3, hits give low values 1.03 | locus YPR163C, strain tif3, hits give low values 1.04 | locus YPR167C, strain met16, hits give low values 1.03 | strain wtn01, hits give low values 1.03

N[C@@H](Cc1c[nH]c2ccc(O)cc12)C(=O)O
inactive: [1] 1.02 | locus YAL040C, strain CLN3, hits give low values 0.959 | locus YCL061C, strain MRC1 (second series), hits give low values 1.01 | [2] 1.03 | locus YDR363W, strain ESC2, hits give low values 1.01 | locus YER002W, strain NOP16, hits give low values 1 | [3] 1.01 | [4] 0.997 | locus YNL175C, strain NOP13, hits give low values 1.03 | locus YNL197C, strain WHI3, hits give low values 1 | locus YNL224C, strain SQS1, hits give low values 1.01 | locus YNL322C, strain KRE1, hits give low values 1.01 | locus YOR083W, strain WHI5 (second series), hits give low values 1.02 | [5] 1.03 | [6] 1
